Consider eight compounds from PubChem BioAssay (EPA / NIEHS).

Results filed as inconclusive are left out. More than one record can exist for a structure, and the calls need not agree. Active and inactive are the calls of the source. Rule for the calls, unless noted: active = hit-call score of the fitted dose curve at least 0.9, where 1 is the maximum; inconclusive = response in the unintended direction; inactive = score below 0.9.

Read-out in assay [1]: Thyroid Hormone Responsive (THRSP), THRSP (gene 7069)
Briefly: LTEA_HepaRG_THRSP: Life Technologies and Expression Analysis (LTEA) Assay for Thyroid Hormone Responsive (THRSP) using HepaRG (AID 2283536; active = hit-call score of the fitted dose curve at least 0.9, where 1 is the maximum; inactive = score below 0.9). The note with it: mRNA level, 48 h; actives raise or lower the signal. Put shortly: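 Differentiated HepaRG cells treated 48 h in serum-free induction medium with 8 half-log concentrations up to 100 uM (0.5% DMSO), duplicates. THRSP mRNA by TaqMan qRT-PCR normalised to ACTB, GAPDH, POLR2A; bidirectional fit versus DMSO.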

Read-out in assay [2]: Cellular tumor antigen p53 (Homo sapiens) (UniProt P04637)
Kind of assay: LTEA_HepaRG_TP53: Life Technologies and Expression Analysis (LTEA) Assay for Tumor Protein P53 (TP53) using HepaRG (AID 2283537; active = hit-call score of the fitted dose curve at least 0.9, where 1 is the maximum; inactive = score below 0.9). Particulars: mRNA level, 48 h; actives raise or lower the signal. The procedure, abridged: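 HepaRG, 48 h exposure, top 100 uM, half-log 8-point, 0.5% DMSO vehicle, duplicates. Read: TP53 mRNA by TaqMan qRT-PCR, normalised to ACTB/GAPDH/POLR2A; bidirectional fit vs DMSO.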

Read-out in assay [3]: UDP glucuronosyltransferase (UGT1A1), UGT1A1 (gene 54658)
Kind of assay: LTEA_HepaRG_UGT1A1: Life Technologies and Expression Analysis (LTEA) Assay for UDP glucuronosyltransferase (UGT1A1) using HepaRG (AID 2283538; active = hit-call score of the fitted dose curve at least 0.9, where 1 is the maximum; inactive = score below 0.9). The note with it: mRNA level, 48 h; actives raise or lower the signal. Put shortly:
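Human liver HepaRG cultures receive test chemical for 48 h, up to 100 uM in 0.5% DMSO, with phenobarbital induction controls. UGT1A1 mRNA is measured by qRT-PCR and normalized to ACTB, GAPDH and POLR2A.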

Read-out in assay [4]: UDP glucuronosyltransferase (UGT1A6), UGT1A6 (gene 54578)
Briefly: LTEA_HepaRG_UGT1A6: Life Technologies and Expression Analysis (LTEA) Assay for UDP glucuronosyltransferase (UGT1A6) using HepaRG (AID 2283539; active = hit-call score of the fitted dose curve at least 0.9, where 1 is the maximum; inactive = score below 0.9). Particulars: mRNA level, 48 h; actives raise or lower the signal. Put shortly:
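Expression was quantified by TaqMan qRT-PCR on Fluidigm arrays with ACTB/GAPDH/POLR2A normalization and bidirectional fitting against 0.5% DMSO. HepaRG cells (~100,000/well) were treated in duplicate for 48 h at eight half-log concentrations up to 100 uM in serum-free induction medium.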

Read-out in assay [5]: X-box binding protein 1 (XBP1), XBP1 (gene 7494)
Kind of assay: LTEA_HepaRG_XBP1: Life Technologies and Expression Analysis (LTEA) Assay for X-box binding protein 1 (XBP1) using HepaRG (AID 2283540; active = hit-call score of the fitted dose curve at least 0.9, where 1 is the maximum; inactive = score below 0.9). Particulars: mRNA level, 48 h; actives raise or lower the signal. The procedure, abridged:
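XBP1 transcript by qRT-PCR (housekeeping-normalized: ACTB, GAPDH, POLR2A) after 48 h chemical treatment of HepaRG cells, 8-point half-log series topping at 100 uM, vehicle 0.5% DMSO. Gain and loss of signal fitted relative to DMSO.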

A short description of assay [6]: ATG_XTT_Cytotoxicity: Cytotoxicity Assessment in the Attagene TRANS-FACTORIAL HepG2 Assay (AID 2283584). Put shortly:
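Viability endpoint from XTT after 24 h chemical exposure of reporter-transfected human HepG2 liver cells; signal loss fitted relative to DMSO negative control.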

Assay [7] is described as follows: TOX21_p53_BLA_p2_viability: Viability Assessment in the Tox21 HCT-116 p53 Agonism Beta-lactamase Assay, Phase 2 (AID 2283591).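 Note: compound exposure lasted 16 h at 37 °C; actives lower the ATP signal meaning cytotoxicity.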 The procedure, abridged: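 HCT116 p53-bla cells, 4000/well, dosed after 5 h plating (217-fold dilution of DMSO stocks) and incubated 16 h at 37C. Viability taken as cellular ATP by CellTiter-Glo luminescence after 30 min RT; signal loss marks cytotoxicity.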

The nature of assay [8]: TOX21_p53_BLA_p3_viability: Viability Assessment in the Tox21 HCT-116 p53 Agonism Beta-lactamase Assay, Phase 3 (AID 2283593).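 Note: cells exposed to compound for 16 h before reading.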 The procedure, abridged:
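HCT116 cells, 4000/well, dosed 5 h after plating by pin transfer (217-fold dilution from DMSO stock) and incubated 16 h at 37C, 5% CO2. Viability read as ATP luminescence with CellTiter-Glo after 30 min at room temperature.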

Assay [9] addresses Cellular tumor antigen p53 (Homo sapiens) (UniProt P04637). Kind of assay: TOX21_p53_BLA_p3_ratio: Tox21 HCT-116 p53 Agonism Beta-lactamase Assay, Ratio, Phase 3 (AID 2283596). The procedure, abridged: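 HCT116 p53-bla cells (4000/well) given compound in DMSO (217-fold dilution) after 5 h, incubated 16 h at 37C. CCF4-AM substrate 2 h at room temperature; 460/530 nm emission ratio, gain fitted against DMSO.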

Assay [10] in a line: TOX21_p53_BLA_p4_viability: Viability Assessment in the Tox21 HCT-116 p53 Agonism Beta-lactamase Assay, Phase 4 (AID 2283597).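 Note: hits lower the luminescence signal meaning cytotoxicity.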 Put shortly: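 Following a 16 h exposure at 37C, the treated HCT116 wells were first read for the FRET ratio. They were then lysed with CellTiter-Glo, and ATP luminescence was recorded after 30 min at room temperature.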
The target in assay [11] is Cellular tumor antigen p53 (Homo sapiens) (UniProt P04637). Kind of assay: TOX21_p53_BLA_p5_ratio: Tox21 HCT-116 p53 Agonism Beta-lactamase Assay, Ratio, Phase 5 (AID 2283599). The procedure, abridged: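 HCT-116 p53-bla cells (4000/well) plated 5 h, dosed with compound (217-fold DMSO dilution) for 16 h at 37 C; CCF4-AM substrate 2 h at room temperature. Activity is the 460/530 nm emission ratio (405 nm excitation), fitted in gain-of-signal direction versus DMSO.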

The nature of assay [12]: TOX21_p53_BLA_p5_viability: Viability Assessment in the Tox21 HCT-116 p53 Agonism Beta-lactamase Assay, Phase 5 (AID 2283600). The procedure, abridged: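 After the 460/530 nm beta-lactamase measurement, the wells received an ATP-detection luciferase reagent; signal was read 30 min later at RT. Compound treatment lasted 16 h on cells pre-incubated 5 h post-seeding.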
In assay [13] the target is Cellular tumor antigen p53 (Homo sapiens) (UniProt P04637). Briefly: TOX21_p53_BLA_p4_ratio: Tox21 HCT-116 p53 Agonism Beta-lactamase Assay, Ratio, Phase 4 (AID 2283601). Put shortly: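 HCT-116 p53 beta-lactamase reporter cells (4000/well) preincubated 5 h, then compound (217-fold dilution of DMSO stock) for 16 h at 37C. CCF4-AM substrate added 2 h at room temperature; 460/530 nm emission ratio fitted upward versus DMSO.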

The nature of assay [14]: Tanguay_ZF_120hpf_MORT_legacy: (Legacy) Oregon State University Tanguay Lab 120 Hour Post-fertilization zebrafish Assay for Mortality (AID 2283633). The procedure, abridged: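 Static waterborne exposure from 6 to 120 hpf at 28C of single dechorionated wild-type (5D) embryos per well, 0.64% DMSO final. Death recorded present/absent by brightfield at 24 and 120 hpf.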
Assay [15] in a line: Tanguay_ZF_120hpf_YSE_legacy: (Legacy) Oregon State University Tanguay Lab 120 Hour Post-fertilization zebrafish Assay for Yolk Sac Edema (AID 2283634). The procedure, abridged: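 Presence or absence of yolk sac edema was recorded at 120 hpf in surviving larvae. These were wild-type Tropical 5D embryos, chorion removed at 4 hpf, held in static exposure at 28C from 6 hpf with 0.64% DMSO vehicle.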

A short description of assay [16]: Tanguay_ZF_120hpf_AXIS_legacy: (Legacy) Oregon State University Tanguay Lab 120 Hour Post-fertilization zebrafish Assay for Body Axis Malformation (AID 2283635).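 For AC50: potency for an increased fraction of larvae scored with body axis malformation.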 Put shortly:
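Binary scoring of axis defects at 120 hpf under brightfield, fitted positive versus DMSO. Tropical 5D embryos, chorion removed by pronase at 4 hpf, were singly exposed in sealed, dark plates at 28C from 6 hpf; DMSO 0.64% final.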

The nature of assay [17]: Tanguay_ZF_120hpf_EYE_legacy: (Legacy) Oregon State University Tanguay Lab 120 Hour Post-fertilization zebrafish Assay for Eye Malformation (AID 2283636).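 Note: binary presence or absence of eye malformation scored by brightfield in 120 hpf larvae.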 Put shortly: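 Dechorionated Tropical 5D zebrafish embryos, one per well from 6 hpf, static exposure to 120 hpf at 28C, 0.64% DMSO. Eye malformation scored present/absent by brightfield; dead embryos not scored.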
Assay [18] can be described thus: Tanguay_ZF_120hpf_SNOU_legacy: (Legacy) Oregon State University Tanguay Lab 120 Hour Post-fertilization zebrafish Assay for Snout Malformation (AID 2283637). Put shortly: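 Dechorionated tropical 5D wild-type zebrafish embryos exposed statically from 6 to 120 hpf at 28C, one per well, in 0.64% DMSO. Snout malformation scored as present/absent by brightfield at 120 hpf; dead embryos not scored.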

The nature of assay [19]: LTEA_HepaRG_LDH_cytotoxicity: Cytotoxicity Assessment in the Life Technologies and Expression Analysis (LTEA) Assay (AID 2283563).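 For AC50: LDH activity released into spent culture medium as a marker of cell death.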 Put shortly: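 LDH release into culture medium read after 48 h chemical treatment of HepaRG cells. Duplicate wells, eight-point half-log series topping at 100 uM, 0.5% DMSO vehicle and baseline.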
For assay [20], the target named is Cellular tumor antigen p53 (Homo sapiens) (UniProt P04637). Briefly: TOX21_p53_BLA_p2_ratio: Tox21 HCT-116 p53 Agonism Beta-lactamase Assay, Ratio, Phase 2 (AID 2283592). Put shortly:
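Gain-of-signal p53 agonism was scored from the beta-lactamase FRET ratio (460/530 nm, 405 nm excitation) in HCT116 cells treated 16 h at 37C, 5% CO2, with DMSO serving as negative control and baseline.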

One may read the AC50 as the midpoint of the concentration-response curve, whichever way the signal moves.

Chain of Cellular tumor antigen p53 (Homo sapiens) (P04637 whole entry, looked up): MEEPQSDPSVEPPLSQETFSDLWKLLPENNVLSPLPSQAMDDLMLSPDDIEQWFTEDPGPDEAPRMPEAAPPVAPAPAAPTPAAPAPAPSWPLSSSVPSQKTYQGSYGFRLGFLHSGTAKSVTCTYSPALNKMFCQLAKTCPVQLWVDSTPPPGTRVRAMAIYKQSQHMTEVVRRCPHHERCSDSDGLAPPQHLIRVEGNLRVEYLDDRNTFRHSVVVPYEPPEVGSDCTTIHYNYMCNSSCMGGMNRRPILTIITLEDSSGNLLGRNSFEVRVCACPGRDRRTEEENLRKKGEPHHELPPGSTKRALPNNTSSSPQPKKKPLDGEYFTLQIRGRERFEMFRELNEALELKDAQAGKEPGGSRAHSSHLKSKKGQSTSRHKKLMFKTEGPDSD

For the compound `Cc1c(C(=O)O)c(O)cc2c1C(=O)c1c(O)c([C@@H]3O[C@H](CO)[C@@H](O)[C@H](O)[C@H]3O)c(O)c(O)c1C2=O`, the outcome in assay [1], in [2], in assay [3], in [4], in assay [5] and in assay [6] was inactive. Besides, the compound was classed as inactive in [7], in [8], in [9], in assay [10], in assay [11] and in [12]. In addition, the outcome in assay [13], in [14], in assay [15], in assay [16], in assay [17] and in [18] was inactive.

Turning to `Cc1ccccc1Cl`, the outcome in assay [1], in assay [2], in assay [3], in assay [5], in assay [19] and in assay [6] was inactive. For the same compound, the compound was called inactive in [7], in assay [20], in [8], in [9], in assay [11] and in assay [12]. Besides, the outcome in [13], in assay [14], in [15], in assay [16], in assay [17] and in assay [18] was inactive.

As to `CCCCN(CCCC)CCCC`, the call in assay [1], in assay [2], in assay [3], in assay [5], in [19] and in assay [6] was inactive. Further, the result in assay [7], in [20], in [9], in [10], in assay [11] and in assay [14] was inactive. Besides, the result in assay [15], in [16] and in assay [18] was inactive.

Turning to `CNCc1cc(F)ccc1Oc1ccc(Cl)c(Cl)c1`, the compound was classed as inactive in assay [1], in assay [2], in assay [5], in [20], in assay [8] and in assay [9]. For the same compound, the call in [10], in [11], in assay [12], in assay [14], in [15] and in [16] was inactive. For the same compound, the compound was classed as inactive in [18]. Further, the AC50 is 82.8 µM (active) in [3], 74 µM (active) in assay [4], 81.7 µM (active) in [19] and 64.4 µM (active) in assay [13].

Turning to `Cc1ccc(C(C)C)c(O)c1`, the result in assay [1], in assay [2], in assay [3], in [5], in assay [19] and in assay [6] was inactive. In addition, the result in [20], in assay [8], in [9], in assay [10], in assay [11] and in assay [12] was inactive. Moreover, the result in [13], in assay [14], in assay [15], in assay [16], in assay [17] and in assay [18] was inactive. The AC50 in [7] is 66 µM (active); in [10], 60.5 µM (active); in [11], 73.2 µM (active); in assay [13], 86.6 µM (active).

For the compound `CN1CCN(Cc2cc(-c3ccc4[nH]c(=O)oc4c3)co2)[C@@H](c2ccc(F)cc2)C1`, the compound was classed as inactive in assay [1], in assay [2], in [3], in [4], in [5] and in assay [19]. Further, the compound was called inactive in assay [7], in [8], in assay [10], in assay [14], in assay [15] and in [16]. Besides, the call in assay [17] was inactive. Moreover, the AC50 in assay [18] is 25.6 µM (active).

On to `COc1cc(S(=O)(=O)O)c(C)cc1N=Nc1c(O)ccc2cc(S(=O)(=O)O)ccc12`, for which the outcome in assay [1], in assay [2], in assay [3], in assay [4], in assay [5] and in assay [6] was inactive. For the same compound, the outcome in [20], in [9], in assay [10], in [11], in assay [13] and in [14] was inactive. The outcome in [15], in assay [16], in [17] and in assay [18] was inactive.

Take `CCOC(=O)C(C)(C)Oc1ccc(Cl)cc1`: the compound was classed as inactive in assay [1], in [2], in assay [4], in assay [5], in [19] and in assay [7]. The result in assay [8], in assay [9], in assay [10], in assay [11], in [12] and in assay [13] was inactive. Also, the outcome in assay [14], in assay [15] and in [17] was inactive. Moreover, the AC50 in [3] is 15.8 µM (active); in assay [16] it was 63.8 µM (active).
